Test results from the supplement of paper PMC9135407.
Several values for one entry are separate records, joined by “and”; a condition that tells them apart may be missing. Equal values may be shown once. Where a name gives a salt, the structure may show the parent alone. Screen size: about 5,800 compounds; about 620 (11%) showed activity. The sample as a whole holds a higher share of actives than the screen did. A number with no mark means an inactive call.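 How the source made its calls: active = score above a cut-off or among the top three wells of a plate; in these data no inactive exceeds 0.85.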

Test system: primary human hepatic stellate cells (donor 1)
Test: scaled lipid accumulation score (0 = DMSO-like, 1 = nortriptyline-like); higher = stronger HSC inactivation (lipid re-accumulation), active = hit call of the paper
Settings: 48 h
Protocol: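 Primary lipid accumulation screen in primary human hepatic stellate cell myofibroblasts (donor 1, passage 8) in 384-well plates. 100 nL of library compound was pin-transferred into 30 µL medium in duplicate, and cells were treated for 48 h. The 'Scaled' score combines distance from plate baseline, toxicity and reproducibility penalties, and is normalised to nortriptyline (positive) and DMSO (negative) controls on each plate. A hit is defined as scaled >0.85 or among the top 3 wells per plate.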

[1] = library stock concentration: 1 mM
[2] = library stock concentration: 10 mM
[3] = library stock concentration: 3.33 mM

## Cc1nc(-c2ccc(C(F)(F)F)cc2)sc1C(=O)NCc1ccc(OC(C)(C)C(=O)O)cc1
[1]
  scaled lipid accumulation score: ≤ 0

## CN(C)CCC=C1c2ccccc2CCc2ccccc21 [Annoyltin]
[2]
  scaled lipid accumulation score: 0.841

## CN(C)CCC=C1c2ccccc2CCc2ccccc21 [Amitriptyline HCl]
[3]
  scaled lipid accumulation score: 0.187

## CN(C)CC/C=C1/c2ccccc2COc2ccc(CC(=O)O)cc21
[2]
  scaled lipid accumulation score: ≤ 0

## C(=C/CCN(C)C)(/c1c2cccc1)\c3c(cccc3)CC2.Cl [Amitriptyline hydrochloride]
[2]
  scaled lipid accumulation score: 1.11 (active)

## CN(C)CCC=C1c2ccccc2CCc2ccccc21 [Amitryptiline hydrochloride]
  scaled lipid accumulation score: 0.821

## CN(C)CCC=C1c2ccccc2COc2ccccc21 [Doxepin]
[2]
  scaled lipid accumulation score: 0.731

## CN(C)CC/C=C1/c2ccccc2COc2ccc(CC(=O)O)cc21 [Olopatadine]
Library stock concentration: 5.9 mM
  scaled lipid accumulation score: ≤ -0.006

## CN(C)CC/C=C1/c2ccccc2COc2ccc(CC(=O)O)cc21 [Olopatadine HCl]
[3]
  scaled lipid accumulation score: ≤ 0
[2]
  scaled lipid accumulation score: ≤ 0

## CN(C)CCC=C1c2ccccc2CCc2ccccc21 [Amitriptyline hydrochloride]
Library stock concentration: 6.4 mM
  scaled lipid accumulation score: 0.347
[2]
  scaled lipid accumulation score: 0.6

## CN(C)CCC=C1c2ccccc2COc2ccccc21 [Doxepin hydrochloride]
  scaled lipid accumulation score: 0.633
[2]
  scaled lipid accumulation score: 0.495 and 0.707 and 0.72

## CN(C)CC/C=C1/c2ccccc2COc2ccccc21.Cl [Doxepin hydrochloride]
Library stock concentration: 6.3 mM
  scaled lipid accumulation score: 1.34 (active)

## CN(C)CCC=C1c2ccccc2CCc2ccccc21.Cl [Amitriptyline HCl]
[2]
  scaled lipid accumulation score: 0.863 (active)

## CN(C)CCC1(c2ccc(Cl)cc2)Cc2ccccc2C(=O)O1 (centres undefined)
[2]
  scaled lipid accumulation score: 0.575

## C[C@H]1[C@H](OC(=O)CCC(=O)O)O[C@@H]2O[C@@]3(C)CC[C@H]4[C@H](C)CC[C@@H]1[C@@]24OO3
[2]
  scaled lipid accumulation score: ≤ 0

## C[C@H]1[C@H](OC(=O)CCC(=O)O)O[C@@H]2O[C@@]3(C)CC[C@H]4[C@H](C)CC[C@@H]1[C@@]24OO3 [Artesunate]
[3]
  scaled lipid accumulation score: 0.009
Library stock concentration: 5.2 mM
  scaled lipid accumulation score: ≤ 0
[2]
  scaled lipid accumulation score: ≤ 0

## C/C=C/C/C=C/CCC(=O)[C@H]1O[C@H]1C(N)=O [Cerulenin]
[1]
  scaled lipid accumulation score: ≤ 0
Library stock concentration: 22.4 mM
  scaled lipid accumulation score: 0.518

## CCCCCC(O)C=CC1C=CC(=O)C1CCCCCCC(=O)O (centres undefined) [8-iso Prostaglandin A1]
[1]
  scaled lipid accumulation score: ≤ 0

## CCCCCC(O)C=CC1C=CC(=O)C1CCCCCCC(=O)O (stereo not drawn) [15-epi Prostaglandin A1]
[1]
  scaled lipid accumulation score: ≤ 0

## N[C@@H](Cc1c[nH]cn1)C(=O)O [L-Histidine hydrochloride]
[2]
  scaled lipid accumulation score: ≤ -0.07

## COC1=CC(=O)C=C(OC)C1=O [2,6-dimethoxyquinone]
[2]
  scaled lipid accumulation score: 0.299

## CC(C)NCC(O)c1ccc(O)c(O)c1 (single isomer, unassigned; (-)) [(-)-Isoproterenol hydrochloride]
  scaled lipid accumulation score: ≤ 0
[2]
  scaled lipid accumulation score: ≤ -0.055

## CC[C@H]1C(=O)OC[C@@H]1Cc1cncn1C [Isopilocarpine nitrate]
[2]
  scaled lipid accumulation score: ≤ 0

## COc1cccc(OC)c1OCCNCC1CSc2ccccc2O1 (centres undefined) [Benoxathian hydrochloride]
[2]
  scaled lipid accumulation score: 0.629

## CC1(C)CC(Nc2nccc(-c3cnn(-c4ccccc4)c3)n2)CC(C)(C)N1
[2]
  scaled lipid accumulation score: 0.799 (active)

## CCCn1ncc(-c2ccnc(NC3CC(C)(C)NC(C)(C)C3)n2)c1C
[2]
  scaled lipid accumulation score: 0.86 (active)

## C[C@@H]1O[C@@H](O[C@H]2[C@H](Oc3cc(O)c(C(=O)CCc4ccc(O)cc4)c(O)c3)O[C@H](CO)[C@@H](O)[C@@H]2O)[C@H](O)[C@H](O)[C@H]1O [Naringin Dihydrochalcone]
[3]
  scaled lipid accumulation score: ≤ 0
[2]
  scaled lipid accumulation score: 0.078

## O=C(O)CCC/C=C\C[C@@H]1CO[C@H](C(F)(F)F)O[C@@H]1c1ccccc1O
[2]
  scaled lipid accumulation score: ≤ 0

## CCCCCCCC/C=C\CCCCCCCC(=O)OC[C@H](CO)OC(=O)CCCCCCC/C=C\CCCCCCCC [1,2-Dioleoyl-sn-glycerol]
[1]
  scaled lipid accumulation score: ≤ 0

## CCN(CC)CCCC(C)Nc1nc(C)cc(Nc2ccc3nc(C)cc(N)c3c2)n1 (centres undefined)
[3]
  scaled lipid accumulation score: ≤ -0.009
[2]
  scaled lipid accumulation score: 0.217 and 0.086

## CCN(CC)CCCC(C)Nc1c2ccc(Cl)cc2nc2ccc(OC)cc12 (centres undefined) [Quinacrine dihydrochloride dihydrate]
  scaled lipid accumulation score: 0.288

## CCN(CC)CCCC(C)Nc1c2ccc(Cl)cc2nc2ccc(OC)cc12 (centres undefined) [Quinacrine 2HCl]
[3]
  scaled lipid accumulation score: 0.307
[2]
  scaled lipid accumulation score: 0.325

## CCN(CC)CCCC(C)Nc1c2ccc(Cl)cc2nc2ccc(OC)cc12 (centres undefined) [Quinacrine dihydrochloride]
[2]
  scaled lipid accumulation score: 0.536

## CCN(CC)CCCC(C)Nc1c2ccc(Cl)cc2nc2ccc(OC)cc12 (centres undefined) [Quinacrine 2HCl dihydrate]
Library stock concentration: 5 mM
  scaled lipid accumulation score: 0.876 (active)
